From PubChem BioAssay (NCATS) come the findings set out here.

Structures are written as SMILES. Records with an inconclusive call do not appear. Where a call stands in place of a potency, no number is given. Active and inactive are the calls of the source. The call rests on the fitted dose curve; in most records, active means well fitted cell-killing curve with a large enough effect; inconclusive means small, poorly fitted or top-dose-only effect; inactive means flat fitted curve, though single readings scatter.
Potency means the concentration at half of the fitted maximal effect.

The assay in a line: Cell Viability - LYMP2-011 (AID 969). Further: nearly all actives have a fitted effect of over 60% in size. Particulars: LYMP2-011 lymphoblastoid cells viability; series mostly up to 92.2 µM. The source says:
NIH Chemical Genomics Center [NCGC]
NIH Molecular Libraries Screening Centers Network [MLSCN]
National Institutes of Environmental Health Sciences [NIEHS]
National Toxicology Program [NTP]
We have developed a 1536-well cell-based assay for quantitative high throughput screening (qHTS) against a number of cell lines to determine in vitro cytotoxicity of small molecules. This particular assay uses a human lymphoblastoid cell line (LYMP2-011) purchased from Coriell Institute for Medical Research.
NCGC Assay Protocol Summary:
The CellTiter-Glo luminescent cell viability assay (Promega) is a homogeneous method to measure the number of viable cells in culture. The end point readout of this assay is based on quantitation of intracellular ATP, an indicator of metabolic activity, using the luciferase reaction. Luciferase catalyzes the oxidation of beetle Luciferin to oxyluciferin and light in the presence of ATP. The luminescent signal is proportional to amount of ATP present.
Using the CellTiter-Glo luminescent cell viability assay, the amount of cellular ATP was measured in the lymphoblastoid cell line with complete culture medium following compound treatment for 24 hours. The assay was performed in opaque white Kalypsys 1536-well plates. In the screen, tetraoctylammonium bromide was used as positive control. Library compounds were measured for their ability to cause acute toxicity in the cell line, as reflected by a decrease in intracellular ATP levels, in a concentration-dependent manner. […] AC50 values were determined from concentration-response data modeled with the standard Hill equation.
qHTS protocol for CellTiter Glo lymphoblastoid cellular assay
[Step] [Parameter] [Value] [Description]
1. Reagent; 5 uL; 2500 lymphoblastoid cells/well
2. Time; 5 hr; 37 C incubation
4. Controls; 23 nL; Tetraoctylammonium bromide 6.4pM to 92 uM
5. Time; 24 hr; 37 C incubation
6. Reagent; 5 uL; CellTiter Glo reagent
7. Time; 30 min; Room Temperature
8. Detection; Luminescence; Viewlux plate reader
Keywords: cell viability, cytotoxicity, lymphoblastoid cell line, luminescence, NTPHTS, NTPHTS_NCGC, NIEHS, DSSTox, MLSMR, MLSCN, NIH Roadmap, qHTS, NCGC
In the case of `CC1=CCC2CC1C2(C)C` (centres undefined), the Potency entry is “inactive”.
As for `Cc1ncc[nH]1`, the Potency result was “inactive”.
Take `OCc1ccccc1`: the Potency result was “inactive”.
With `CC(C)(C)CC(C)(C)c1ccc(OCCO)cc1` the entry was “inactive”; with `NC(N)=O`, “inactive”; with `O=P(O)(O)O`, “inactive”.
Regarding `C/C=C/C=C/C(=O)O`, the Potency entry is “inactive”.
Turning to `Oc1cccc(O)c1O`, the Potency result was “inactive”.
For the compound `Oc1ccc(/C=C/c2cc(O)cc(O)c2)cc1`, the Potency result was “inactive”.
For `COC(=O)c1ccccc1O`, the Potency entry was “inactive”.
On to `O=c1n(CC2CO2)c(=O)n(CC2CO2)c(=O)n1CC1CO1` (centres undefined), for which the Potency was 39.8 µM (active).
As for `CC(C)O`, the Potency entry is “inactive”.
With `C=C1C(CCl)(CCl)C2(Cl)C(Cl)C(Cl)C1(Cl)C2(Cl)Cl` (centres undefined) the figure was 50.1 µM (active).
On to `CO/N=C(/C(=O)N[C@@H]1C(=O)N2C(C(=O)O)=C(COC(N)=O)CS[C@H]12)c1ccco1`, for which the Potency result is “inactive”.
With `C[C@H](CCC(=O)O)[C@H]1CC[C@H]2[C@@H]3CC[C@@H]4C[C@H](O)CC[C@]4(C)[C@H]3C[C@H](O)[C@]12C` the entry was “inactive”; with `OB(O)O`, “inactive”; with `OCl`, “inactive”.
On to `CCCCO`, for which the Potency entry is “inactive”.
In the case of `CC1=CC(=O)NS(=O)(=O)O1`, the Potency result was “inactive”.
Consider `OCC(O)CO`, for which the Potency result was “inactive”.
In the case of `Nc1ncnc2c1ncn2[C@H]1CC[C@@H](CO)O1`, the Potency entry was “inactive”.
In the case of `c1ccc2ccccc2c1`, the Potency entry is “inactive”.
With `[O-][N+](=Nc1ccccc1)c1ccccc1`, the Potency entry was “inactive”.
As to `NCCN`, the Potency entry is “inactive”.
Regarding `C[C@H](CCC(=O)O)[C@H]1CC[C@H]2[C@@H]3[C@H](O)C[C@@H]4C[C@H](O)CC[C@]4(C)[C@H]3C[C@H](O)[C@]12C`, the Potency entry is “inactive”.
For the compound `Nc1ccc(N=Nc2ccccc2)c(N)n1`, the Potency entry is “inactive”.
The value for `CC[C@H]1OC(=O)[C@H](C)[C@@H](O[C@H]2C[C@@](C)(OC)[C@@H](O)[C@H](C)O2)[C@H](C)[C@@H](O[C@@H]2O[C@H](C)C[C@H](N(C)C)[C@H]2O)[C@](C)(O)C[C@@H](C)CN(C)[C@H](C)[C@@H](O)[C@]1(C)O` was “inactive”.
As to `CO`, the Potency entry is “inactive”.
Take `Nc1nccs1`: the Potency entry was “inactive”.
With `Cc1ccc(S(=O)(=O)O)cc1C`, the Potency result was “inactive”.
On to `CCCCC`, for which the Potency entry was “inactive”.
The value for `ClC(Cl)Cl` was “inactive”; that for `CCOC(C)OCC` was “inactive”.
`OC[C@H]1O[C@@H]2O[C@H]3[C@H](O)[C@@H](O)[C@@H](O[C@H]4[C@H](O)[C@@H](O)[C@@H](O[C@H]5[C@H](O)[C@@H](O)[C@@H](O[C@H]6[C@H](O)[C@@H](O)[C@@H](O[C@H]7[C@H](O)[C@@H](O)[C@@H](O[C@H]1[C@H](O)[C@H]2O)O[C@@H]7CO)O[C@@H]6CO)O[C@@H]5CO)O[C@@H]4CO)O[C@@H]3CO`: the Potency entry is “inactive”.
